Laboratory results: PubChem BioAssay (NCATS)
Inconclusive results are not listed. Active and inactive are the calls of the source. Calls come from the whole dose curve; as a rule, active = well fitted curve in the direction sought with a large enough effect; inconclusive = small, poorly fitted or top-dose-only effect, or another doubt; inactive = no such curve, though single readings can be large; an effect the other way counts as inactive or inconclusive.

Assays:
[1] = Cellular Toxicity (caspase-3) Mesangial (AID 660); details: mesangial cells, normalized: DMSO 0%, 100 µM tamoxifen 100%; at 91.7 µM (top of the series);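 note: combined caspase 3 and 7 activity read by Caspase-Glo luminescence; cells exposed to compound for 16 h before the caspase read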
Outline: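 Seed cells derived from normal human renal glomeruli, incubate 5 h, add compounds across concentrations and incubate 16 h at 37 °C. Caspase 3/7 activation is then quantified by luciferase light, with AC50 derived by Hill modeling.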

[2] = Cellular Toxicity (caspase-3) SK-N-SH (AID 661);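 note: 0% = DMSO basal and 100% = 10 µM staurosporine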
Outline: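 Cells were seeded and incubated 5 hr at 37 °C, dosed with compound over a concentration range for 16 hr, then given Caspase-Glo 3/7 reagent for 1 hr at room temperature before luminescence reading.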

[3] = Cellular Toxicity (caspase-3) H-4-II-E (AID 663); details: H-4-II-E rat hepatoma, scaled: DMSO 0%, 100 µM tamoxifen 100%; at 92.2 µM (top of the series);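 note: cells exposed to compound for 16 hr before readout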
Outline: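 Caspase 3/7 activation measured by luminescent aminoluciferin substrate cleavage after 16 hr compound treatment of H-4-II-E cells in complete medium. Increase normalized between DMSO (basal) and 100 uM tamoxifen (100%); Hill-equation AC50 from concentration-response.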

[4] = Cellular Toxicity (caspase-3) Hek293 (AID 664); details: HEK293 caspase-3 activation, DMSO = 0%, 100 µM tamoxifen = 100%; at 92.2 µM (top of the series);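 note: cells exposed to compound for 16 h at 37 °C before readout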
Outline: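 qHTS, HEK293 (human embryonic kidney), 16 h cpd exposure in complete medium. Caspase-3/7 activation = luminescence increase; normalized to DMSO/100 uM tamoxifen; Hill-fit AC50.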

[5] = Cellular Toxicity (caspase-3) N2a (AID 665);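 note: compound exposure lasted 16 h at 37 °C before readout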
Outline: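 Caspase-3/7 activation, measured as increased luminescence from aminoluciferin release, is quantified in mouse N2a cells exposed to compounds for 16 h. Values are normalized to DMSO and 10 uM staurosporine, with AC50 derived by Hill modelling.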

[6] = Cellular Toxicity (caspase-3) NIH 3T3 (AID 666);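 note: caspase signal read after 16 h compound exposure; 0% = DMSO basal and 100% = 100 µM tamoxifen stimulation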
Outline: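 Cells were plated at 1000 per well and incubated 5 hr at 37°C, then compound was added for 16 hr. Caspase-Glo 3/7 reagent followed for 20 min at room temperature before luminescence was read.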

[7] = Cellular Toxicity (caspase-3) Renal Proximal Tubule (AID 667); details: Potency: caspase-3 activation;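 note: cells exposed to compound for 16 hours at 37 °C before detection; 0% = DMSO basal and 100% = 10 µM staurosporine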
Outline: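 In qHTS format, rat primary proximal tubule cells seeded at 1000 per well are exposed to compounds for 16 hours at 37 °C. An increase in Caspase-Glo 3/7 luminescence indicates caspase activation.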

[8] = target: Cytochrome P450 3A4 (Homo sapiens) (UniProt P08684); assay: qHTS Assay for Inhibitors and Substrates of Cytochrome P450 3A4 (AID 884); note: % is set by controls: 0 for no effect and ±100 for the full control effect; nearly all actives have a fitted effect of over 50% in size
Cytochrome P450 3A4 (Homo sapiens), sequence (P08684 whole entry, looked up): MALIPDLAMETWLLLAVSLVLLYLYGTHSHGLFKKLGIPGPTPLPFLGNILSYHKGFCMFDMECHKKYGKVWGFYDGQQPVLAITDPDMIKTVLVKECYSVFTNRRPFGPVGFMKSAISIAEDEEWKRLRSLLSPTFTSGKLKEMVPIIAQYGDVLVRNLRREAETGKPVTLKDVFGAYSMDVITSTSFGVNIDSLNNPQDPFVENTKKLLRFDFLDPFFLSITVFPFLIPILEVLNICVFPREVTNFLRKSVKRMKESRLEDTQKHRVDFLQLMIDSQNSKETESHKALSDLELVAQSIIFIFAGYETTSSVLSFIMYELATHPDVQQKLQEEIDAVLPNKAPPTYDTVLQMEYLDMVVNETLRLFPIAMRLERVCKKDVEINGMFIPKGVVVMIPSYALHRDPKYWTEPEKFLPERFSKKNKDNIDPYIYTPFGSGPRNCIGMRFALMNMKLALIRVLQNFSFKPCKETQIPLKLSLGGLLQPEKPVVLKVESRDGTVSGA
Outline: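 Luminescent readout of luciferin produced by CYP3A4 (20 nM) dealkylation of Luciferin-PPXE, 25 uM (its KM). NADPH-driven reaction ran 60 min at RT after 10 min compound preincubation; data scaled to 57 uM ketoconazole as 100% inhibition.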

[9] = Cell Viability - LYMP2-001 (AID 921);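 note: cells exposed to compound for 24 h at 37 °C; 0% = DMSO only and full inhibition = tetraoctylammonium bromide control wells; nearly all actives have a fitted effect of over 70% in size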
Outline: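 qHTS, 1536-well; lymphoblastoid cells, 24 hr compound, 37 C; ATP by CellTiter-Glo, 30 min RT; luminescence; Hill-fit AC50.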

[10] = MultiTox-Fluor Cytotoxicity Assay - LYMP1-002 - Live Cells (AID 955); note: % is set by controls: 0 for no effect and ±100 for the full control effect
Outline: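 Cells were seeded at 2500 per well and incubated 5 hr. Compounds were then added for 16 hr at 37 C, followed by MultiTox-Fluor reagent for 60 min at room temperature and fluorescence reading of viable-cell protease signal.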

[11] = MultiTox-Fluor Cytotoxicity Assay - LYMP1-002 - Dead Cells (AID 960); note: nearly all actives have a fitted effect of over 60% in size
Outline: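 Cells were plated, rested 5 hr, then treated with compound dilution series for 16 hr at 37 C. After adding substrate reagent and 60 min at room temperature, dead-cell protease fluorescence gave concentration-response curves fitted by the Hill equation.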

[12] = MultiTox-Fluor Cytotoxicity Assay - LYMP1-003 - Dead Cells (AID 961); note: nearly all actives have a fitted effect of over 70% in size
Outline: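 Dead-cell protease release, detected as bis-AAF-R110 fluorescence at 485/520 nm, was measured in LYMP1-003 cells after 16 h compound treatment at 37 C. AC50 values came from Hill-modeled qHTS curves normalized to DMSO (0%) and 15 uM tetraoctylammonium bromide (100%).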

[13] = MultiTox-Fluor Cytotoxicity Assay - LYMP1-003 - Live Cells (AID 962);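 note: 0% = DMSO only and full loss = 92 µM tetraoctylammonium bromide; cytotoxic hits lower the live-cell protease signal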
Outline: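 Acute cytotoxicity is scored as a drop in live-cell protease activity in human lymphoblastoid LYMP1-003 cells after 16 hr compound exposure at 37 C. AC50 values come from Hill-equation modelling of concentration-response data.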

[14] = Cell Viability - LYMP1-003 - Assay at 24 hr (AID 963);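 note: plate controls were DMSO only for no effect and tetraoctylammonium bromide positive control for full effect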
Outline: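 Cytotoxicity is scored as a concentration-dependent fall in ATP-linked luciferase signal in human lymphoblastoid LYMP1-003 cells treated 24 hr at 37 C in complete culture medium.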

[15] = Cell Viability - LYMP1-003 - Assay at 40 hr (AID 964); note: % is set by controls: 0 for no effect and ±100 for the full control effect; nearly all actives have a fitted effect of over 60% in size
Outline: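 Luminescent ATP signal (CellTiter-Glo) served as the viability read-out after 40 hr compound treatment of human lymphoblastoid LYMP1-003 cells at 37 C. Decreases in ATP were fitted with the Hill equation to give AC50.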

[16] = Cell Viability - LYMP2-003 (AID 965);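 note: cells exposed to compounds for 24 h before reading; 0% = DMSO only and full effect = 92 µM tetraoctylammonium bromide; nearly all actives have a fitted effect of over 50% in size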
Outline: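 Acute cytotoxicity is scored as a concentration-dependent drop in intracellular ATP, measured by luciferase luminescence in human lymphoblastoid cells treated for 24 hours at 37 C. AC50 values derive from Hill-equation modelling.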

[17] = target: Cytochrome P450 3A4 (Homo sapiens) (UniProt P08684); assay: qHTS Assay for Activators of Cytochrome P450 3A4 (AID 885); note: nearly all actives have a fitted effect of over 65% in size
Outline: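 Luminescent readout of luciferin formed from 25 uM Luciferin-PPXE (KM level) by 20 nM CYP3A4 in 200 mM KPO4, with 60 min NADPH-driven reaction at room temperature after 10 min compound exposure. Ketoconazole (57 uM) defined 100% inhibition.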

[18] = MultiTox-Fluor Cytotoxicity Assay - LYMP1-001 - Dead Cells (AID 946)
Outline: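 Cytotoxicity as increased dead-cell protease fluorescence (bis-AAF-R110, 485/520 nm), read 60 min after MultiTox-Fluor reagent. Human lymphoblastoid line exposed 16 h; Hill-fitted AC50, with DMSO as 0% and 15 uM tetraoctylammonium bromide as 100%.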

[19] = MultiTox-Fluor Cytotoxicity Assay - LYMP1-001 - Live Cells (AID 947);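 note: 0% = DMSO only and full inhibition = tetraoctylammonium bromide control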
[20] = Cell Viability - LYMP1-002 - Assay at 16 hr (AID 948);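 note: 0% = DMSO alone and full effect = 92 µM tetraoctylammonium bromide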
Outline: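 Acute cytotoxicity is scored as a concentration-dependent fall in intracellular ATP in a human lymphoblastoid line (LYMP1-002) after 16 hr compound exposure at 37 C, measured by luciferase luminescence.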

CCCCCNCCCCC
inactive: caspase-3 activation [1] 0.424% | outcome [2] | caspase-3 activation [3] 0.00908% | caspase-3 activation [4] 1.85% | outcome [5] | outcome [6] | Potency [7] | Potency [8] | Potency [9] | outcome [10] | outcome [11] | Potency [12] | Potency [13] | Potency [14] | Potency [15] | Potency [16]

Cc1ccc(S(=O)(=O)NC2CCCCC2)cc1
inactive: caspase-3 activation [1] 0.471% | outcome [2] | caspase-3 activation [3] -0.0757% | caspase-3 activation [4] 2.22% | outcome [5] | outcome [6] | Potency [7] | outcome [17] | Potency [9] | outcome [18] | outcome [19] | outcome [20] | outcome [10] | outcome [11] | Potency [12] | Potency [13] | Potency [14] | Potency [15] | Potency [16]

O=C(O)c1ccc(CO)o1
inactive: caspase-3 activation [1] -0.701% | outcome [2] | caspase-3 activation [3] 0.706% | caspase-3 activation [4] -0.635% | outcome [5] | outcome [6] | Potency [7] | Potency [8] | outcome [18] | outcome [19] | outcome [20] | outcome [10] | Potency [12] | Potency [13] | Potency [14] | Potency [15] | Potency [16]

CCCCCCC(=O)O
inactive: caspase-3 activation [1] -0.964% | outcome [2] | caspase-3 activation [3] 0.492% | caspase-3 activation [4] 0.189% | outcome [5] | outcome [6] | Potency [7] | Potency [8] | outcome [18] | outcome [19] | outcome [20] | outcome [10] | outcome [11] | Potency [12] | Potency [13] | Potency [14] | Potency [16]

CCCCC=O
inactive: caspase-3 activation [1] -1.05% | outcome [2] | caspase-3 activation [3] -0.686% | caspase-3 activation [4] -0.315% | outcome [5] | outcome [6] | Potency [7] | Potency [8] | outcome [18] | outcome [19] | outcome [20] | outcome [10] | outcome [11] | Potency [12] | Potency [14] | Potency [15] | Potency [16]

Cc1ccc2ncccc2c1
inactive: caspase-3 activation [1] 0.979% | outcome [2] | caspase-3 activation [3] 0.47% | caspase-3 activation [4] 0.475% | outcome [5] | outcome [6] | Potency [7] | Potency [8] | outcome [18] | outcome [19] | outcome [10] | Potency [12] | Potency [13] | Potency [14] | Potency [15] | Potency [16]

Cc1ccc2oc(=O)ccc2c1
inactive: caspase-3 activation [1] -0.888% | outcome [2] | caspase-3 activation [3] 1.34% | caspase-3 activation [4] -2.33% | outcome [5] | outcome [6] | Potency [7] | Potency [8] | outcome [18] | outcome [19] | outcome [20] | outcome [10] | outcome [11] | Potency [12] | Potency [13] | Potency [14] | Potency [16]

NC(=O)c1ccccc1[N+](=O)[O-]
inactive: caspase-3 activation [1] -0.625% | outcome [2] | caspase-3 activation [3] 0.0974% | caspase-3 activation [4] 0.369% | outcome [5] | outcome [6] | Potency [7] | Potency [8] | outcome [18] | outcome [19] | outcome [20] | outcome [11] | Potency [12] | Potency [13] | Potency [14] | Potency [15] | Potency [16]

CC=C(Cl)Cl
inactive: caspase-3 activation [1] -0.275% | outcome [2] | caspase-3 activation [3] 0.108% | caspase-3 activation [4] 0.136% | outcome [5] | outcome [6] | Potency [7] | Potency [8] | outcome [18] | outcome [19] | outcome [20] | outcome [10] | outcome [11] | Potency [12] | Potency [13] | Potency [14] | Potency [15] | Potency [16]

CNC(=O)c1ccccc1
inactive: caspase-3 activation [1] 0.192% | outcome [2] | caspase-3 activation [3] -1.03% | caspase-3 activation [4] -0.658% | outcome [5] | outcome [6] | Potency [7] | Potency [8] | outcome [18] | outcome [19] | outcome [20] | outcome [10] | outcome [11] | Potency [12] | Potency [13] | Potency [14] | Potency [15] | Potency [16]

CCN(CC)c1cccc(O)c1
inactive: caspase-3 activation [1] -0.898% | outcome [2] | caspase-3 activation [3] 2.1% | caspase-3 activation [4] 0.00739% | outcome [5] | outcome [6] | Potency [7] | outcome [17] | Potency [9] | outcome [18] | outcome [19] | outcome [20] | outcome [10] | Potency [12] | Potency [13] | Potency [14] | Potency [15] | Potency [16]

Oc1cccc(Nc2ccccc2)c1
inactive: caspase-3 activation [1] -0.245% | outcome [2] | caspase-3 activation [3] -0.0797% | caspase-3 activation [4] -0.23% | outcome [5] | outcome [6] | Potency [7] | outcome [17] | Potency [9] | outcome [18] | outcome [19] | outcome [20] | outcome [10] | Potency [12] | Potency [13] | Potency [14] | Potency [15] | Potency [16]

CNc1ccccc1
inactive: caspase-3 activation [1] 1.7% | outcome [2] | caspase-3 activation [3] 0.262% | caspase-3 activation [4] -1.03% | outcome [5] | outcome [6] | Potency [7] | Potency [8] | outcome [18] | outcome [19] | outcome [20] | outcome [10] | outcome [11] | Potency [12] | Potency [13] | Potency [14] | Potency [15] | Potency [16]

C/C(C=O)=C/c1ccccc1
inactive: caspase-3 activation [1] -0.174% | outcome [2] | caspase-3 activation [3] -1.36% | caspase-3 activation [4] 0.188% | outcome [5] | outcome [6] | Potency [7] | Potency [8] | outcome [18] | outcome [19] | outcome [20] | outcome [10] | outcome [11] | Potency [12] | Potency [13] | Potency [14] | Potency [15] | Potency [16]

Cc1c(C(=O)O)cccc1[N+](=O)[O-]
inactive: caspase-3 activation [1] -0.447% | outcome [2] | caspase-3 activation [3] -0.261% | caspase-3 activation [4] 1.44% | outcome [5] | outcome [6] | Potency [7] | Potency [8] | outcome [18] | outcome [19] | outcome [20] | outcome [11] | Potency [12] | Potency [13] | Potency [14] | Potency [15] | Potency [16]
